Screening results as filed in PubChem BioAssay.
This is one part of a sample in which hits are shown more often than they occur.
RECQ1 helicase: blocks DNA unwinding by human RECQ1. P46063. AID 2549. Potency, µM (titrated, usually from 57.3 µM), most hits filed as inhibitors. 240,000 compounds, 0.54% hits. RECQ1 DNA unwinding, red fluorescence kinetic read; further: nearly all actives have a fitted effect of over 30% in size
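50 nM RECQ1T1 preincubated 15 min with compound in Tris pH 8.0 buffer with MgCl2, DTT, Tween-20 and 2.5 ug/ml poly(dI-dC); started with 200 nM TAMRA/BHQ-2 forked duplex and 2 mM ATP. Unwinding read as fluorescence (525/598 nm), two reads 2 h apart.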
KDM4E inh: inhibitors of human JMJD2E histone demethylase; B2RXH2; JMJD2E catalytic domain, FDH-coupled NADH fluorescence (FDH is formaldehyde dehydrogenase); Potency, µM (top dose mostly 57.1 µM), usual class: inhibitors; 230,000 compounds, 1.6% hits; active means well fitted inhibition curve with a large enough effect, not every such curve was filed as active; inconclusive means small, poorly fitted or top-dose-only effect, or another doubt; inactive means no such curve, though single readings can be large or run the other way; further: nearly all actives have a fitted effect of over 50% in size
APEX1 inh: inhibitors of human APE1 endonuclease | P27695 | recombinant APE1, TAMRA/BHQ-2 abasic DNA cleavage fluorescence | Potency, µM (highest dose often 65.8 µM), actives largely listed as inhibitors | 350,000 compounds, 0.35% hits | AID 2517; further: nearly all actives have a fitted effect of over 55% in size
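Measures dequenching upon AP-site incision of a 5'-TAMRA/3'-BHQ-2 THF-containing duplex, 50 nM; human APE1 0.75 nM after 15 min room-temperature exposure to compound; kinetic three-point read at one-minute spacing.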
PKM2 act: activators of human pyruvate kinase M2. P14618. purified PKM2, Kinase-Glo ATP luminescence, activation; response scale: 0% is enzyme alone, no compound. Potency, µM (series often up to 57.5 µM), actives largely listed as activators. 260,000 compounds, 0.34% hits. AID 1631; further: nearly all actives have a fitted effect of over 55% in size
Target sequence (P14618 whole entry, looked up): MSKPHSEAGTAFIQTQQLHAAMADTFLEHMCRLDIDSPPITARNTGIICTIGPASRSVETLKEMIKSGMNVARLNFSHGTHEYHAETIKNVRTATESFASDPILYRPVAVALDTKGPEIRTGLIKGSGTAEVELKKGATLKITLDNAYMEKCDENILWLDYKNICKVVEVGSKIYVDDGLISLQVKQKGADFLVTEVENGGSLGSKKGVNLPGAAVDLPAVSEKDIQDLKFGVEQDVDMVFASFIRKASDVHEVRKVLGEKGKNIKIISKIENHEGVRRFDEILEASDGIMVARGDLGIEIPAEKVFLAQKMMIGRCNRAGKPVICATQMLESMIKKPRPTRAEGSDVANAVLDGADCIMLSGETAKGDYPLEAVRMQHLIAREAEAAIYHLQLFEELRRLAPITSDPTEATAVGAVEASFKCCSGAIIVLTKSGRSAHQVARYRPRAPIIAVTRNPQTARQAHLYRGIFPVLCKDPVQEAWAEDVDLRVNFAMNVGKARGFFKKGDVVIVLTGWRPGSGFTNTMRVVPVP
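Kinase-Glo luminescence reports ATP generated from ADP (0.1 mM) and PEP (0.5 mM) by purified hPK-M2 after 1 h at room temperature, pH 7.2 imidazole buffer; intermediate enzyme activity allows detecting inhibitors and activators.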
BLM helicase inh: inhibitors of human Bloom syndrome helicase BLM | recombinant BLM DNA unwinding, fluorescence dequenching | 350,000 compounds, 0.2% hits | Potency, µM (highest dose often 56.1 µM), hits mostly inhibitors; further: nearly all actives have a fitted effect of over 35% in size
Numbers stand for hits; n = inactive; u = inconclusive; x = no result shown; ! = repeats disagree; [ ] = dose if it differs, or a comment. Unless noted, the call rests on the fitted dose curve; in most records, active means well fitted curve in the direction sought with a large enough effect; inconclusive means small, poorly fitted or top-dose-only effect, or another doubt; inactive means no such curve, though single readings can be large; an effect the other way counts as inactive or inconclusive.

SMILES | RECQ1 helicase | KDM4E inh | APEX1 inh | PKM2 act | BLM helicase inh
COc1cc(OC)c(-c2c3cc(O)c(=O)cc-3oc3cc(O)c(O)cc23)cc1OC | 10µM | 5µM | 25µM | n | n
C=CCn1c(NS(=O)(=O)c2ccccc2)c(S(=O)(=O)c2ccc(C)cc2)c2nc3ccccc3nc21 | n | n | n | n | 4.47µM
O=P(c1ccccc1)(c1ccccc1)c1nc(-c2ccc(Cl)cc2)oc1N1CCOCC1 | n | 3.2µM | n | n | n
COC(=O)C1=C(C)NC(=O)/C1=C\c1cc(C)n(-c2ccc(F)cc2)c1C | n | 20µM | n | n | n
Cc1cccc(-c2c3c(=O)n(C)c(=O)n(C)c3cn2-c2cc(N)c(Cl)cc2Cl)c1 | x | x | x | x | n
CCN1/C(=C/C=C/c2sc3ccccc3[n+]2CC)Sc2ccccc21 | x | x | 23.8µM | x | 31.6µM
CCOC(=O)N1CCc2c(sc(N)c2C#N)C1 | n | u | u | n | n
C=CC[n+]1ccc(/C=C2\C=Cc3cc(C)ccc3N2CC)c2ccccc21 | n | 3.2µM | n | n | u
O=C(COc1ccc(/C=C\[N+](=O)[O-])cc1)N1CCOCC1 | 32µM | n | u | n | n
CC(C)C[C@@H](CN(C)N=O)N(C[C@H](Cc1ccccc1)N(CCc1ccccc1)N=O)N=O | 3.98µM | n | n | n | n
COc1cccc(-c2nnc3n2N=C(c2c(OC)cccc2OC)CS3)c1 | n | x | n | x | n
CC1=NN(c2ccccc2)C(=O)/C1=C\c1ccc(Br)s1 | n | 3.2µM | n | n | n
CC(C)(C)n1ncc2c(=O)n(Cc3cccc(Cl)c3Cl)cnc21 | x | x | n | x | x
Cc1n[nH]c(=S)n(NC(=O)/C=C/C(=O)Nn2c(=S)[nH]nc(C)c2=O)c1=O | n | u | 7.94µM | u | n
c1ccc(-c2ccc(N3CCCC4(CCNCC4)C3)cc2)cc1 | n | x | n | x | n
CC(=O)n1cc([C@H]2C=C(C(=O)NCc3ccccc3)O[C@@H](OCCCCO)C2)c2ccccc21 | n | u | n | n | n
N[C@@H](CO)C(=O)NNCc1ccc(O)c(O)c1O | n | 7.94µM | x | x | n
NC(=O)COC(=O)c1cccc(S(=O)(=O)N2CCN(c3ccccc3)CC2)c1 | n | n | n | n | n
O=C1NC(=Nc2ccccc2)/C(=C/c2ccco2)S1 | n | u | n | n | n
COc1ccc(C[C@@](C)(N)C(=O)O)cc1OC | n | 11µM | x | x | n
O=S(=O)(Nc1c(S(=O)(=O)c2ccccc2)c2nc3ccccc3nc2n1C1CCCCC1)c1ccccc1 | n | u | n | n | 10µM
CCOC(=O)/C(C#N)=C/c1ccc(OC)c(OC)c1 | n | n | n | u | n
O=C1S/C(=C/c2ccc(N3CCOCC3)o2)C(=O)N1Cc1ccc(F)cc1 | n | n | n | 2µM | n
CCc1ccccc1N1CSC2=C(C#N)C(c3ccccc3F)CC(=O)N2C1 (stereo not drawn) | n | 31.6µM | n | n | n
COc1cc2[nH]c(Cl)c([N+](=O)[O-])c2cc1OC | n | 12.6µM | u | n | u
SMILES | RECQ1 helicase | KDM4E inh | APEX1 inh | PKM2 act | BLM helicase inh
COc1cccc(/C=N/NC(=O)c2cc3c(OC)cccc3[nH]2)c1OC | n | u | n | n | n
Cc1cc(/C=N/n2cnnc2)c(C)n1-c1ccccc1 | n | n | n | n | n
CCOc1ccc(N2C(=O)c3cccnc3C2Nc2ccc(Cl)cc2)cc1 (stereo not drawn) | n | n | n | n | n
Cc1c(/C=N\NC(=O)C2COc3ccc(C(C)(C)C)cc3O2)c2ccccc2n1C (stereo not drawn) | 28µM | n | n | n | n
OCCCc1ccccc1 | n | x | n | x | n
CCOC(=O)C1=C(c2ccccc2)N=c2s/c(=C\c3cc(OC)c(OC)c(OC)c3)c(=O)n2C1c1cccs1 (stereo not drawn) | n | n | n | n | n
Cc1c(C(=O)OCC[N+]2(C)CCCCC2)oc2ccccc12 | n | 25.1µM | n | u | n
Cn1c(=O)oc2cc(S(=O)(=O)Nc3cccc([N+](=O)[O-])c3)ccc21 | x | x | n | x | n
O=S(=O)(O)c1cc(O)c2c(O)c(N=Nc3cc(Cl)ccc3O)c(S(=O)(=O)O)cc2c1 | x | x | 12µM | x | n
COc1ccc(C2Nc3ccccc3C(=O)N2Cc2ccco2)cc1CN1C(=O)c2ccccc2C1=O (stereo not drawn) | n | n | n | 20µM! | n
O=C(Nc1ccccc1C(F)(F)F)N1CCC(CN2CCc3ccccc3C2)CC1 | x | x | x | x | n
C(=N\n1cnnc1)/c1cccn1-c1ccccc1 | n | n | n | 28µM | n
CC[C@H](C)[C@H](NC(=O)[C@H](Cc1ccc(O)cc1)NC(=O)[C@@H]1CCCN1C(=O)[C@H](CCCN=C(N)N)NC(=O)[C@H](CCCN=C(N)N)NC(=O)[C@@H]1CCCN1C(=O)[C@H](CCCCN)NC(=O)[C@H](CC(N)=O)NC(=O)[C@H](CCC(N)=O)NC(=O)[C@H](Cc1ccc(O)cc1)NC(=O)[C@H](CC(C)C)NC(=O)[C@@H]1CCC(=O)N1)C(=O)N[C@@H](CC(C)C)C(=O)O | n | x | n | x | n
CC(=O)c1c(C)c(C)c2n1CCn1c(C)ccc1-2 | n | 22µM | n | n | n
N#CCCn1c(SCC(=O)NCC2CCCO2)nc2ccccc21 (stereo not drawn) | n | n | n | 20µM | n
CCOc1ccccc1-n1nnnc1SCC(=O)NC(=O)Cc1ccccc1 | x | x | n | x | x
CC1CCN(CC(=O)Nc2ccc(N3CCCCCC3)cc2)CC1 | n | 22µM | n | n | n
COc1cccc(C2Nc3c(F)cc(Br)cc3C3C=CCC32)c1OC (stereo not drawn) | n | n | n | n | n
COC(=O)c1ccccc1NC(=O)c1noc2c1CSc1ccccc1-2 | x | x | x | x | n
O=C(COc1ccc(S(=O)(=O)N2CCOCC2)cc1Cl)NCc1ccco1 | x | x | n | n | n
COC(=O)c1ccccc1-c1c2ccc(=N)cc-2oc2cc(N)ccc12 | x | x | 27µM | x | x
CC(C)CCNC(=O)[C@@H](c1ccccc1)N1Cc2ccccc2C1=O | x | x | x | x | n
CCOC(=O)C1=C(c2ccccc2)N=c2s/c(=C\c3ccco3)c(=O)n2C1c1cccs1 (stereo not drawn) | u | 13µM | n | n | u
CCOc1ccc(C(=O)/C=C/c2ccc(OC)c(OC)c2)cc1 | n | u | n | n | n
Cc1cc(N)n(-c2ccc(C)c(C)c2)n1 | n | n | u | n | n
Cc1ccc2oc(-c3ccccc3)c(O)c(=O)c2c1 | n | 14µM | n | x | n
CCCn1c(N)c(C(=O)CSc2nc(C)cs2)c(=O)n(C)c1=O | n | n | n | 15.8µM | n
NC(=O)CSc1nnc(Cn2c(=O)sc3ccccc32)n1-c1cccc(Cl)c1 | n | n | n | n | n
C=CC(=O)OCCCC | n | x | n | x | x
C=C(C#N)C(=O)OCC | n | x | n | x | x
